Bioassay records as filed in PubChem.
HCV inhibitor: inhibitors of hepatitis C virus infection. Potency, µM (doses to about 41.8 µM), inactives show at the top dose activity change, negative = inhibition, actives largely listed as inhibitors. AID 651820. hit rate 3.4% among 340,000. Huh7.5.1 HCVcc-Cre infection, luciferase reporter, 44 h; further: potency means the concentration at half of the fitted maximal effect; on the % scale 0 is the no-effect control and ±100 the full control effect
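Luciferase read-out (15 sec integration) after a 15 min room-temperature substrate step quantifies HCVcc-Cre infection. Cells, 1,000 per well, had compound added 4 h post-plating, then virus at ~0.5 moi, and were cultured 44 h.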
Shiga toxin inh: inhibitors of Shiga toxin in Vero cells. Vero cells, Shiga toxin protein synthesis inhibition reporter. inhibition, % at 38.7 µM. hit rate 9.2% among 290,000. AID 2315; in the data active means inhibition mostly above about 28%, no sharp cut-off; inactive means mostly below about 43%; further: 0% is about no effect
HCMV antiviral: blocks human cytomegalovirus replication. hit rate 4.5% among 410,000. HFF cells, HCMV-luciferase reporter, 72 h; active compounds read low. activity change, negative = inhibition, % at 57.5 µM; in the data active means activity change below about -60%; inconclusive means no clear call, values can overlap the other calls; inactive means above about -39%; further: on the % scale 0 is the no-effect control and ±100 the full control effect
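After 16 h attachment at 37C, HFF cells received test compound and HCMV-luciferase (1 PFU/cell); reporter luminescence read 72 h later, data normalized against buffer-only and known inhibitor Salinomycin.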
Pf growth 96h: P. falciparum growth inhibition at 96 hour, primary screen for plastid delayed-death inhibitors; P. falciparum luciferase reporter growth, 96 h; Potency, µM (doses to about 28.7 µM), for inactives: at the top dose activity change, negative = inhibition, actives largely listed as inhibitors; hit rate 6.9% among 320,000; AID 504834; further: potency means the concentration at half of the fitted maximal effect; on the % scale 0 is the no-effect control and ±100 the full control effect
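96 h incubation, 37 C, 5% CO2, of luciferase-reporter P. falciparum-infected RBCs (2% hematocrit, 0.05% parasitemia final) with test compounds; endpoint luminescence.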
CHX counter: affects cycloheximide protein synthesis inhibition readout, counter-screen | cell reporter, cycloheximide protein synthesis inhibition counterscreen | hit rate 12% among 300,000 | AID 2314 | max response, %; in the data active means max response mostly above about 13%, no sharp cut-off; inactive means mostly below about 14%; further: read at 38.3 µM for the half of the compounds with a filed dose; 0% is about no effect
Pf growth 48h: inhibits P. falciparum growth in the first generation, 48 h | Potency, µM (top dose mostly 28.7 µM), inactives show at the top dose activity change, negative = inhibition, most hits filed as inhibitors | AID 504832 | hit rate 5.9% among 310,000 | P. falciparum luciferase growth in erythrocytes, 48 h; further: potency means the concentration at half of the fitted maximal effect; on the % scale 0 is the no-effect control and ±100 the full control effect
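Cell-based growth assay: transgenic P. falciparum expressing firefly luciferase, cultured in red cells within RPMI 1640 containing 0.5% w/v Albumax, 24 mM bicarbonate and gentamycin. A drop in luciferase activity indicates inhibition.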
Active calls of the source: *; ? = inconclusive; · = no result shown; [ ] = remark or other dose. Most compounds without a hit are left out; they make up all but 21% or so of the library. Unless noted, the call rests on the fitted dose curve; in most records, active means well fitted inhibition curve with a large enough effect; inconclusive means small, poorly fitted or top-dose-only effect, or another doubt; inactive means no such curve, though single readings can be large or run the other way.

SMILES	HCV inhibitor	Shiga toxin inh	HCMV antiviral	Pf growth 96h	CHX counter	Pf growth 48h
Cc1oc(-c2cccc(Cl)c2)nc1CS(=O)(=O)CC(=O)NC1CCCC1	-7%	-9	-62*	?	-3	23%
Cc1ccc(OCc2ccc(C(=O)Nc3nccs3)o2)cc1C	-23%	47	34	0%	25*	-12%
O=C(NC1CCN(Cc2ccccc2)CC1)c1ccc(Cn2c(=O)c3ccccc3n(Cc3ccc(F)cc3)c2=O)cc1	·	·	11	·	·	·
CCn1c(C)nc2cc(C(=O)N=Nc3c(O)[nH]c4ccccc34)ccc21	-6%	6	·	30%	2	13%
O=C(N[C@H]1CC[C@@]23CCCN2C(=O)CCC[C@H]3[C@H]1Cc1ccccc1)c1ccccc1	·	·	6	·	·	·
CCOc1ccccc1Nc1cc(C)nc2ccc(C)cc12	6.3µM*	·	?	·	·	·
COc1ccc(CNCCC(c2ccc(F)cc2)c2ccc(OC)cc2)cc1 (stereo unspecified)	?	-17	-22	?	-8	?
O=C(NCCOc1ccc(Cl)cc1)C1CCCCC1	-2%	-8	-39	19%	11	12µM*
c1ccc(C(c2ccccc2)N2CCN(C(c3ccccn3)c3nnnn3C3CCCC3)CC2)cc1 (stereo unspecified)	?	18	·	4.7µM*	-5	-12%
CC1CCCCC12NC(=O)N(CC(=O)Nc1ccc3c(c1)OCO3)C2=O (stereo unspecified)	·	·	12	·	·	·
COc1ccc(C(=O)Nc2ccc(Cl)cc2C(=O)N2CCCC(C)C2)cc1 (stereo unspecified)	?	-4	-100*	-16%	-1	·
COc1ccc(N2C(=O)C3C(c4ccc(OC)cc4O)NC(Cc4ccccc4)(C(=O)O)C3C2=O)cc1 (stereo unspecified)	26%	21	-16	82%[5.75 µM]	10	2%
COc1c(C)cccc1C(=O)Nc1ccc(N2CCOCC2)c(Cl)c1	-29%	121*	20	-27%	89*	·
CCOc1ccc(CN2CCN(C(=O)c3cccc4ccccc34)CC2)cc1	7.1µM*	-4	?	?	-1	?
CCn1cc(Cl)c(C(=O)Nc2cc(C(=O)OC)cc(C(=O)OC)c2)n1	-12%	-8	7	?	-4	25%
Cc1cccc(CSc2nnc(CCNC(=O)OC(C)(C)C)o2)c1	1%	12	12	7%	-2	-18%
COc1ccc(C)cc1NC(=O)C(Sc1nnc(Nc2cc(C)ccc2OC)s1)c1ccccc1 (stereo unspecified)	10µM*	15	?	10µM*	-2	0%
COCCC(=O)N1CCc2ccc(NC(=O)c3ccc(C(F)(F)F)cc3)cc2C1	10µM*	26*	-65*	0%	14	3%
CCOC(=O)c1oc2ccc3c(c2c1C)C(=O)CC1(CCN(C(=O)OCC)CC1)O3	11%	-7	-15	16%	-2	2.6µM*
O=C(Nc1nnc(C2CC2)s1)c1cccnc1Oc1ccc(Cl)cc1	6%	19	-3	23%	2	45%
Nc1c(C(=O)c2ccccc2)oc2ccc(Br)cc12	-17%	83*	97	?	28*	159%
O=Cc1c(Sc2ccccc2)nc2ccccn2c1=O	-8%	4	43	7.4µM*	1	·
Cc1ccc(Cl)cc1N1CCN(C(=O)CCn2c(=O)c3cccn3c3cccnc32)CC1	·	·	-3	·	·	·
Clc1ccc(OC2CCN(Cc3nc(CC4CC4)no3)CC2)cc1	-15%	-2	-6	?	0	13%
COCC(=O)N1CCC(Oc2ccc(C(=O)NCc3cc(C)no3)cc2)CC1	10%	7	33	4.1µM*	-1	8%
SMILES	HCV inhibitor	Shiga toxin inh	HCMV antiviral	Pf growth 96h	CHX counter	Pf growth 48h
COC(=O)C1CCN(S(=O)(=O)CCNC(=O)c2ccc(F)cc2)CC1	8%	·	-18	-13%	·	-12%
CC(=O)c1ccccc1OCCOc1ncnc2sccc12	9%	36*	-18	?	16*	?
COc1ccc(C(CNC(=O)c2cccc(S(=O)(=O)Nc3ccc(C)cc3)c2)N2CCCCC2)cc1 (stereo unspecified)	3.2µM*	·	14	9.3µM*	·	8.3µM*
Cc1ccc(NC(=O)CCC(=O)N2CCSc3ccccc32)cc1	·	·	41	·	·	·
O=C(CSc1nnc2c(n1)[nH]c1ccccc12)N1CCCCC1	?	19	?	?	2	?
Cc1nc2ccc(F)cc2cc1C(=O)Nc1ccc(Cl)c(Cl)c1	-16%	-9	-61*	31%	6	17%
CCCCNC(=O)CCn1nc(-c2ccccc2)ccc1=O	19%	12	?	?	-3	17%
CCCOC(=O)/C(C)=N\NC(=O)c1ccco1	0%	154*	10	-36%	64*	·
Cc1ccc(C)c(NC(=O)C(OC(=O)c2ccc(CO)cc2)c2ccccc2)c1 (stereo unspecified)	-17%	·	-18	?	·	?
Cc1ccccc1NC(=O)Nc1cc(-c2ccccc2)nn1C	-15%	82*	36	68%	36*	42%
CC(C)C[C@@H]1COc2cccc(NC3CC3)c2S(=O)(=O)N1	·	·	-35	·	·	·
COc1ccccc1CC(=O)N(Cc1ccccc1)c1ccc(C)cc1	?	15	-10	9.3µM*	12	?
O=C1CSC(=S)N1N=Cc1ccc(Cl)cc1Cl	2%	·	-8	·	·	·
S=C(Nc1ccccc1)N1CCOCC1	4%	-13	-4	-5%	-2	16%
CCN(CC)S(=O)(=O)c1ccc(/C(O)=C(\C#N)c2nc3ccccc3n2C)cc1	?	-18	?	0.26µM*	-2	?
NC(=O)c1nsc(C(=O)N(c2ccccc2)C(C(=O)NCc2ccc(F)cc2)c2ccc(O)cc2)c1N (stereo unspecified)	?	20	-24	-6%	6	?
COCCN(C(=O)Cc1cccs1)C(C(=O)NCc1ccc(OC)cc1)c1ccc(OC)cc1 (stereo unspecified)	7%	10	25	?	-2	13µM*
CC(C)[C@H]1CN(C)CCN1Cc1cn(C)nc1-c1cccc(Cl)c1	17%	1	-29	?	-4	0%
O=C(c1scc2c1CCCC2)N1CCCCC1	-14%	25	15	·	12	17%
S=C(NCC1CCCO1)Nc1ccc(Cl)cc1 (stereo unspecified)	-7%	56	-9	90%	16*	14%
O=C(Nc1ccccc1)N(Cc1ccccc1)Cc1ccccc1	5%	-21	6	7%	-3	5%
O=c1[nH]nc(N2CCOCC2)c(=O)[nH]1	0%	9	-27	-3%	2	6%
Cc1ccc(-n2c(O)cnc2Nc2nc(C)cc(C)n2)cc1	21%	-26	-3	0.29µM*	-2	13%
Cc1occc1C(=O)N/N=C/C=C/c1ccccc1[N+](=O)[O-]	-18%	30	-1	1%	42*	19%
CCOC(=O)C1(Cc2cccc(F)c2)CCN(Cc2c(C)nn(CC)c2C)CC1	13µM*	-15	?	13%	1	16%
O=C(NNC(=O)c1cccc2ccccc12)c1ccc(F)cc1	5%	·	-32	·	·	·
